Results: PubChem BioAssay AID1903 (Southern Research Specialized Biocontainment Screening …, 2009)
The campaign covered roughly 310,000 compounds. About 1,200 (0.39%) were called active. The rule behind the calls is not given here. A selection follows. Potency and affinity values are given separately.

biological target: Large T antigen (Simian virus 40) (UniProt P03070); test: TAg ATPase/helicase activity blockers – biochemical (AID 1903); conditions: SV40 large T antigen ATPase/helicase inhibition assay; at 20 µM; hits give high values
Sequence (P03070 whole entry, looked up): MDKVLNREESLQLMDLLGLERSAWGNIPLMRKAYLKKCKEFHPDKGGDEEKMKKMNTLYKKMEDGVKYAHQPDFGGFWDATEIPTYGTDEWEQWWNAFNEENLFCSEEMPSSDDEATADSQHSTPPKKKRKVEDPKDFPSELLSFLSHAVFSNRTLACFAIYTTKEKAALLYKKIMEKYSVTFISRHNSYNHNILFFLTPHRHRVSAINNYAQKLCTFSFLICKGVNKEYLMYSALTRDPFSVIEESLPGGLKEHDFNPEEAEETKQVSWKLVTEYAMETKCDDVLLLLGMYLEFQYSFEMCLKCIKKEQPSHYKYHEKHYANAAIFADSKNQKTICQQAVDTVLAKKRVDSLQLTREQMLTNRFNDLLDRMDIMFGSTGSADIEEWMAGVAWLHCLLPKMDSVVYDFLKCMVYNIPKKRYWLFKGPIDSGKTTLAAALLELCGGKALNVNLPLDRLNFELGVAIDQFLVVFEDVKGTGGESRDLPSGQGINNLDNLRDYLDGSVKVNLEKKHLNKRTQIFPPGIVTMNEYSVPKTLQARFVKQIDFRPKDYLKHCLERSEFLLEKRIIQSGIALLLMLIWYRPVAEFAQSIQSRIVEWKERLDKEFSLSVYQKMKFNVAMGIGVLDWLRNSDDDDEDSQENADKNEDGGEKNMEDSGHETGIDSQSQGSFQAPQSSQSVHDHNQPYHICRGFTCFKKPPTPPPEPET

inhibition, inactive:
O=S(=O)(Nc1cccc(-c2ccc(N3CCCCCC3)nn2)c1)c1ccc(C(F)(F)F)cc1 2.18%, C#CCOCCOCCOCCNc1nc(N2CCN(C(=O)Cn3cc(CCCCN)nn3)CC2)nc(N2CCN(C(=O)[C@H](C(C)C)n3cc(CCO)nn3)CC2)n1 9.84%, CC1=C(C(=O)NCc2ccccc2)C(c2cccnc2)n2ncnc2N1 (configuration not stated) 0.75%, Cc1cc(=O)[nH]c(SCc2ccccc2)n1 -3.07%, CCN(c1ccccc1)S(=O)(=O)c1ccc2ccccc2c1 1.9%, COc1cccc(OC)c1C(=O)Nc1ccc([N+](=O)[O-])cn1 8.19%, O=C(OC1CCCCC1)c1ccc2c(c1)C1C=CCC1C(C(=O)O)N2 (configuration not stated) 33.8%, CC(=O)c1ccc2c(c1)C1C=CCC1C(c1ccncc1)N2 (configuration not stated) 7.95%, COc1cc(SC)ccc1C(=O)N1CCN(c2ccccc2)CC1 2.66%, COc1cc(Cl)ccc1NC(=O)COc1ccccc1C(=O)NN 6.94%, COc1cc(SC)ccc1C(=O)N1CCN(c2ccccc2OC)CC1 2.01%, COc1cc(SC)ccc1C(=O)N1CCN(Cc2ccc3c(c2)OCO3)CC1 18.1%, COc1ccc(N2CCN(C(=O)c3ccc(SC)cc3OC)CC2)cc1 18.7%, COc1ccccc1NC(=O)COC(=O)c1ccccc1C(=O)N1CCN(c2ccccc2)CC1 6.53%, Cc1ncc([N+](=O)[O-])n1Cc1ccc(Br)cc1 7.03%, CCc1cccc(C)c1NC(=O)CN(C)Cc1ccc(Br)cc1 9.47%, O=C(NCc1ccco1)C1CC(c2ccc(F)cc2)=NO1 (configuration not stated) 6.38%, N#C/C(=C\c1c[nH]c2ccccc12)C(N)=O 5.89%, COC(=O)/C(C#N)=C\c1c(OC)[nH]c2ccccc12 8.82%, O=C(CN(c1ccccc1F)S(=O)(=O)c1ccccc1)Nc1ccccc1C(=O)N1CCOCC1 11.3%, Cc1cccc(NC(=O)c2ccc(N3CCOCC3)c([N+](=O)[O-])c2)n1 -1.72%, O=C(CNC(=O)c1cccc(F)c1)N/N=C/c1cccnc1 20.9%, C=C(C)CSc1nc2c(cc1C#N)CCC2 7.26%, CCn1c(COc2ccc(C)cc2)nc2ccccc21 3.75%, Cc1ccc(-c2nc3ccccc3nc2-c2ccccc2)cc1 0.76%, Cc1ccc(-c2nc(N)s[n+]2-c2ccccc2)cc1 13.6%, O=C1C(Cl)=C(N2CCCCC2)C(=O)N1Cc1ccccc1 0.56%, Cc1ccc(C(=O)N/C(=C\c2sccc2C)C(=O)NCc2ccco2)cc1 7.34%, COc1ccc(-c2ccc(/C=C3\C(=O)N(c4ccccc4)N=C3c3ccccc3)o2)c([N+](=O)[O-])c1 2.08%, O=C(O)/C(=C\c1ccc(-c2ccccc2[N+](=O)[O-])o1)c1ccccc1 10.1%, Cc1ccc(/C=C2\C(=O)ON=C2c2ccccc2)o1 -2.84%, O=C1/C(=C\c2ccc(-c3ccccc3[N+](=O)[O-])o2)C(c2ccccc2)=NN1c1ccccc1 -3.41%, CC1=NOC(=O)/C1=C\c1ccc(-c2ccc(Cl)cc2Cl)o1 16.7%, Cc1ccc(C2=NOC(=O)/C2=C\c2ccccc2)cc1 59.5%, O=C1COc2ccc(C(=O)COC(=O)c3sc4ccccc4c3Cl)cc2N1 7.71%, CCOc1ccc(CN(C)CC(=O)Nc2ccc(N3CCOCC3)cc2)cc1OC 6.36%, CC(NC(=O)c1ccccc1F)c1ccccc1 (configuration not stated) 3.89%, O=C(NCCNC1CCN(Cc2ccccc2)CC1)c1cccs1 5.49%, O=C1CCCC(=O)C1CS(=O)(=O)c1ccccc1 14.9%, CCOC(=O)N1CCC(=NNc2nc3ccccc3s2)CC1 8.66%, CC1(C)C(=O)Nc2ccccc2N1C(=O)COC(=O)c1ccc(Cl)c(S(=O)(=O)NCc2ccccc2)c1 6.69%, O=C(Nc1ccccc1F)c1ccccc1C(=O)Nc1ccccc1F 14.6%, CCCCn1c(N)c(N(CCC(C)C)C(=O)CC2CCCC2)c(=O)[nH]c1=O 19.1%, COc1ccc(CC(=O)NN2C(=O)c3ccccc3C2=O)cc1 10.8%, N[C@@H](Cc1c[nH]c2ccc(O)cc12)C(=O)O 20.5%, O=C1c2ccccc2C(=O)N1CCc1c[nH]c2ccccc12 14.9%, COc1ccc2[nH]cc(CCNC(C)=O)c2c1 -0.22%, O=C1c2ccccc2C(=O)N1CCCc1c[nH]c2ccc(Cl)cc12 8.17%, CC(=O)NCCc1c[nH]c2ccc(OCc3ccccc3)cc12 17%, O=C(O)Cc1c[nH]c2ccc(O)cc12 29.6%, COc1ccccc1CCN1CCCC(CN(C)C(=O)c2ccc3nc[nH]c3c2)C1 (configuration not stated) 6.91%, Cc1ccc(C)c(S(=O)(=O)N2CCCOC2CNC(=O)C(=O)NCCCn2ccnc2)c1 (configuration not stated) 7.3%, Cc1[nH][nH]c(=O)c1C=NCc1cccc(C(F)(F)F)c1 8.38%, CC(=N)c1c(O)c2ccccc2oc1=O 20.4%, O=C(Oc1cccc(Cl)c1)N1CCOCC1 7.93%, NS(=O)(=O)c1ccc(NC(=O)COC(=O)c2cccc(S(=O)(=O)N3CCCC3)c2)cc1 11.7%, Cc1c(NC(=O)c2cccc(-c3cc4ccccc4oc3=O)c2)cccc1-c1nc2ncccc2o1 -0.4%, CCCCNc1nnc(Cc2ccc(Cl)cc2)c(=O)[nH]1 9.41%, COc1ccc(NC2CCCN(C(=O)CSc3ccncc3)C2)cc1 (configuration not stated) 31.4%, O=C(CCCn1cncn1)N1CCCC(Nc2ccc(F)cc2)C1 (configuration not stated) 5.07%, COc1ccc(NC2CCCN(C(=O)CCCn3cncn3)C2)cc1OC (configuration not stated) 33.9%, COc1ccc(NC2CCCN(C(=O)CCN3Cc4ccccc4C3=O)C2)cc1 (configuration not stated) 34.5%, COc1ccc(NC2CCCN(C(=O)CCN3CCCO3)C2)cc1 (configuration not stated) 23%, O=C(CSc1ccccc1)N1CCCC(Nc2ccccc2)C1 (configuration not stated) 7.87%, COc1ccc(S(=O)(=O)Nc2cc(C(=O)NC3CCCCCC3)ccc2N2CCOCC2)cc1 3.07%, CCc1nn(CC(=O)NCCCN2CCCC2=O)c(=O)c2cc3sccc3n12 -4.15%, Cc1ccc(NS(=O)(=O)c2c(C)[nH]c(C)c2C(=O)N2CCCCC2)c(Cl)c1 -2.05%, CCOC(=O)c1ccc(NC(=O)C(=O)NCc2ccccn2)cc1 -2.35%, CC(C)(CC(=O)O)CC(=O)Nc1ccc2c(c1)ncn2CCc1ccccc1 5.95%, Cc1c(N=C2C(=O)Nc3ccccc32)c(=O)n(-c2ccccc2)n1C 1.2%, NC1=NC(=O)S/C1=C\c1ccc(F)cc1 8.64%, CC(C)(C)c1ccc(/C=C2\SC(=O)N=C2N)cc1 5.32%, Cc1c(N=C2NC(=O)/C(=C/c3cccc([N+](=O)[O-])c3)S2)c(=O)n(-c2ccccc2)n1C 4.3%, CCOc1cc(/C=C2\SC(N)=NC2=O)ccc1O 34.2%, COc1ccc(/C=C2/SC(=O)NC2=O)cc1 12.9%, O=C1NC(=O)/C(=C\c2ccc(Cl)nc2)S1 8.29%, COc1ccc(/C=C2\SC(=O)N=C2N)cc1OC 8.84%, CCN(CC)CCSc1nc(O)c(C(C)C)c(=O)[nH]1 14.1%, COC(=O)[C@@H](Cc1c[nH]c2ccccc12)NC(=O)c1cc(=O)[nH]c2ccccc12 2.68%, CCOc1cc(S(=O)(=O)NC2CCCC2)ccc1Cl 2.79%, O=C(NCc1cccs1)C(=O)c1c[nH]c2ccccc12 -25.6%, Cc1occc1-c1nnc(SCC(=O)N2CCOCC2)o1 1.14%, O=S(=O)(Nc1nc2c(s1)CCCC2)c1ccc(Br)cc1 -1.56%, COc1ccc(/C=C(\NC(=O)c2ccccc2)C(=O)OCC2CCCN3CCCCC23)cc1OC (configuration not stated) -3.64%, COc1ccc(/C=C/C(=O)OCC(=O)Nc2cc(S(=O)(=O)N(C)C)ccc2Cl)cc1 3.97%, COc1cccc(NC(=O)c2ccc(N3C(=O)C4CC=C(C)CC4C3=O)cc2)c1 (configuration not stated) 7.31%, Cc1cccc(S(=O)(=O)Nc2nc3ccccc3nc2Nc2ccc3c(c2)OCO3)c1 17.6%, Cc1nc2ccc(Br)cc2c2c1CC(CBr)O2 (configuration not stated) 10.6%, Cc1ccc(O)c(Nc2c3ccccc3nc3ccccc23)c1 12.6%, O=C(O)c1cccc(Nc2c3ccccc3nc3ccccc23)c1 -9.05%, CCCCNC(=O)OCCNC(=O)NC 7.67%, COc1ccc(N2CCC(CNC(=S)Nc3cccc(C)c3)C2)cc1 (configuration not stated) 21.4%, COc1ccc(NC(=S)NCC2CCN(c3ccc(OC)cc3)C2)cc1 (configuration not stated) 36.1%, COc1ccc(N2CCC(CNC(=S)Nc3cc(C)ccc3C)C2)cc1 (configuration not stated) 36.6%, COc1ccc(N2CCN(C(=S)Nc3cc(C)ccc3C)CC2)cc1 3.41%, COc1ccc(N2CCC(CNC(=S)Nc3cc(C)cc(C)c3)C2)cc1 (configuration not stated) 28.6%, COc1ccc(N2CCN(CC(=O)Nc3c(C)cc(C)cc3C)CC2)cc1 24%
